Assay outcomes: PubChem, University of Kansas High Throughput Screening Laboratory
Many of the other results were omitted from the sample, so hits are more common in it than they were.
Pf apPOL inh: Pf-apPOL DNA polymerase inhibition; AID 1794808; inhibition, % at 10 µM; Recombinant Pf-apPOL, molecular beacon fluorescence, 1.5 h; 0.25% of 210,000 active
mHTT-CaM PPI inh: inhibitors of human mutant huntingtin-calmodulin interaction; P42858; AlphaScreen His-mHTT/GST-CaM binding, luminescence; inhibition, % at 15 µM; 3.6% of 190,000 active;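 also: 0% = both proteins with DMSO and 100% = one protein alone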
* marks the source's active call; other numbers are inactive results; i = inactive; nt = no result given. Rule as the data show it: active = inhibition above about 50%; inactive = the rest.

SMILES	Pf apPOL inh	mHTT-CaM PPI inh
O=C(CN1CCC(c2nnc(-c3ccc(F)cc3)o2)CC1)Nc1cccnc1	0.9	-9.2
Cc1ccc(NC(=O)C2(c3ccccc3)CCOCC2)cc1	-4.8	-2.3
Nc1ccccc1N=Cc1cc(Br)cc(Cl)c1O	1.9	66.0*
COc1cc(S(=O)(=O)n2c(C)nc3ccccc32)c(C)cc1C	-4.9	-7.5
Nc1ccc(Nc2ccc(N)cc2S(=O)(=O)O)cc1	nt	97.5*
COCCn1cc2c3c(cccc31)CN(C(=O)c1ccc(F)c(F)c1)CC2	-2.0	61.3*
CN(C)c1ccc(-c2nc3cc(N=Cc4cc([N+](=O)[O-])cc([N+](=O)[O-])c4O)ccc3o2)cc1	5.5	-4.0
COc1ccc(OC)c(-c2cc(C(=O)N3CCN(c4ccccn4)CC3)[nH]n2)c1	-6.7	3.2
CCOc1cccc2c1OC(c1cc(OC)ccc1OC)N1N=C(c3ccco3)CC21 (configuration not stated)	-20.1	8.0
O=C(Nc1nnc(C2CC(=O)N(c3ccccc3)C2)o1)c1ccc(Br)cc1 (configuration not stated)	-1.1	14.7
CN(C)c1ccc(C(=O)N2CCc3cn(C)c4cccc(c34)C2)cc1	-3.7	1.4
CC(=O)NCCc1csc(C2CCN(C(=O)Nc3cc(C)ccc3C)CC2)n1	-4.2	-2.9
CC12CCC(C(=O)N(c3cccc(F)c3)C1=O)C2(C)C (configuration not stated)	-3.6	-8.4
COc1ccc(-n2c(C)cc(CN)c2C)cc1	-0.6	63.8*
CC1CCN(CC2CCN(S(=O)(=O)c3cccc(C(F)(F)F)c3)CC2)CC1	0.3	-16.9
Cc1ccnc(N2CCCC(C(=O)N3CCN(c4ncccn4)CC3)C2)n1 (configuration not stated)	-6.4	-3.3
CC(=O)c1cccc(NS(=O)(=O)c2ccc3[nH]c4c(c3c2)CCCC4)c1	0.5	83.9*
CS(=O)(=O)c1ccc(N2CC(c3nnc(NC(=O)c4cccs4)o3)CC2=O)cc1 (configuration not stated)	0.0	52.7*
NCCNC(=O)/C(=C1\Nc2ccc([N+](=O)[O-])cc2N1)[N+](=O)[O-]	2.9	63.0*
COc1ccc(CN([C@H](C)C=O)S(=O)(=O)N(Cc2ccccc2)[C@H](C=O)C(C)C)cc1	-0.5	97.1*
CC(=O)Nc1ccc(S(=O)(=O)N2CCCC(C)(C(=O)NCc3cccc(F)c3)C2)cc1 (configuration not stated)	-4.0	4.1
O=C(COc1ccccc1)N1N=C(c2ccc(Br)cc2)CC1(O)C(F)(F)F (configuration not stated)	-4.4	28.0
Clc1ccc(-c2csc(Nc3ccccc3)n2)s1	-2.2	nt
CCn1c(C2CCN(S(=O)(=O)c3cc(F)cc(F)c3)C2)nc2ccncc21 (configuration not stated)	-2.7	2.1
COc1ccccc1NC(=O)c1cc2c(n1C)CCN(Cc1ccc(F)cc1)C2	-1.7	63.3*
SMILES	Pf apPOL inh	mHTT-CaM PPI inh
CCCOc1nccnc1N1CCC(N(C)C(=O)Cc2cccnc2)C1 (configuration not stated)	3.0	23.1
COc1ccc(OC)c(Nc2nc(-c3ccncc3)cs2)c1	-10.0	6.1
COCCN1CCC(CNS(=O)(=O)c2cccs2)CC1	-4.9	-5.6
COc1ccc(SC[C@H](CC(C)C)N2CCN(CCc3ccccc3)CCC2=O)cc1	-5.2	99.5*
O=c1cc(-c2ccc([N+](=O)[O-])cc2)c2c(O)cc(O)cc2o1	0.1	9.0
CCC(=O)Nc1nc(C)c(-c2csc(Nc3ccccc3OC)n2)s1	27.6	41.2
Fc1cccc(CN2CCc3nc(Nc4ccc5c(c4)OCCO5)ncc3C2)c1	-2.1	45.3
CCn1ccc2sc(C)c(C(=O)N3CCC(Cc4ccccc4)CC3)c2c1=O	-1.7	80.0*
CC12CCC3C(CCC4CCCCC43C)C1CCC2N (configuration not stated)	-1.2	100.0*
Cc1ccc(NC(=O)N2CCC3(CC2)Nc2cc(F)ccc2-n2cccc23)cc1Cl	4.9	77.4*
Cc1ccnc(N2CCCC(C(=O)N3CCN(c4cccc(C(F)(F)F)c4)CC3)C2)n1 (configuration not stated)	2.1	78.1*
Cc1cccnc1Nc1nc(-c2ccc(O)cc2O)cs1	-14.5	100.0*
CCc1ccc(NC(=O)CSc2nnc(-c3ccco3)o2)cc1	-9.4	0.4
O=C1CC(c2ccc3c(c2)OCO3)CC2=C1C(c1ccncc1)Nc1ccccc1N2 (configuration not stated)	-6.2	5.0
Cc1ccccc1N1CCN(Cc2nc(C(=O)NC3CC3)cs2)CC1	-7.0	5.1
CC1CCN(C(=O)c2csc(N3CCN(c4ccccc4F)CC3)n2)CC1	-2.1	17.5
COc1ccccc1NC(=O)N1CCc2c(c3cc(F)ccc3n2C)C1	-3.8	81.5*
Cc1cc(Br)c(S(=O)(=O)N2CCN(c3ccccc3)CC2)cc1C	-8.3	-2.5
COc1ccc(NC(=O)C2=C(C)NC(=O)NC2c2cccs2)c(OC)c1 (configuration not stated)	-0.1	2.0
Cc1cc(-n2nnc(C(=O)Nc3ccc(F)cc3)c2-c2cccnc2)ccc1F	0.4	0.5
COc1cccc(CN=Cc2[nH]c3ccc(Br)c(Cl)c3c2O)c1OC	-3.2	14.0
COc1ccc(C2/C=C\CN(C(=O)c3ccc(C)cc3)[C@@H](C)C(=O)N2Cc2ccc(F)cc2)cc1 (some centres not stated)	-5.6	93.3*
CCOC(=O)c1c(C)oc(-c2ccc(C)cc2)c1S(=O)(=O)N1CCOCC1	2.8	nt
O=C(NCCO)C(=O)Nc1ccccc1Cl	-12.4	-0.7
O=C(Nc1c2c(nn1-c1ccc(F)cc1)CSC2)C1CCCC1	-7.3	57.0*
SMILES	Pf apPOL inh	mHTT-CaM PPI inh
N#CC1=C(N)Oc2c(C=Nc3ccccc3)ccc(O)c2C1c1cccc([N+](=O)[O-])c1 (configuration not stated)	-3.9	100.0*
Cc1ccc(CNC(=O)C2CCN(c3nc4ccsc4c(=O)n3-c3ccccc3)CC2)o1	-1.3	29.3
Cc1ccc(CNC(=O)N2CC3CCCN3c3ccccc32)cc1 (configuration not stated)	-3.1	56.9*
O=C(Cc1nc(-c2ccccc2)n[nH]1)NC1CC1	0.3	5.7
CCC(=O)NC(c1ccc(Cl)cc1)c1ccc2cccnc2c1O (configuration not stated)	-3.1	100.0*
Cc1cc(Sc2cc(C)c(O)c(C(C)(C)C)c2)cc(C(C)(C)C)c1O	nt	14.9
COc1ccc(N2C(=O)NC(=O)/C(=C\c3cc(Cl)c(OCC(=O)O)c(Cl)c3)C2=O)cc1	-1.7	8.0
O=S(=O)(Nc1nccs1)c1ccc(N=Cc2ccccc2O)cc1	6.3	10.0
CC(O)Cn1c2ccccc2c2cc(Cl)ccc21 (configuration not stated)	9.2	19.3
O=[N+]([O-])c1cc(Cl)c2cccnc2c1O	-0.7	100.2*
c1ccc(Nc2nc(-c3ccccc3)[n+](-c3ccccc3)s2)cc1	-8.4	22.1
CC(=O)Nc1c2c(nn1-c1cccc(Cl)c1)CSC2	-6.9	35.0
OCCNCC(O)Cn1c2ccccc2c2ccccc21 (configuration not stated)	-4.5	1.9
